HCMV inh: inhibitors of human cytomegalovirus | HFF cells, HCMV-luciferase reporter, 72 h; hits give low values | activity change, negative = inhibition, % at 57.5 µM | 410,000 tested, 4.5% active; in the data active = activity change below about -60%; inconclusive = no clear call, values can overlap the other calls; inactive = above about -39%; also: % is scaled to controls: 0 for no effect and ±100 for the full control effect
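Compounds were evaluated in HFFs infected with an HCMV luciferase reporter virus (MOI 1 PFU/cell). Luciferase in lysates collected 72 h post infection served as the replication measure.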
HCV inh: blocks hepatitis C virus | AID 651820 | Huh7.5.1 HCVcc-Cre infection, luciferase reporter, 44 h | Potency, µM (titrated, usually from 41.8 µM), without a hit: top-dose activity change, negative = inhibition, most hits filed as inhibitors | 340,000 tested, 3.4% active; also: potency is read from the fitted curve at half-maximal effect; % is scaled to controls: 0 for no effect and ±100 for the full control effect
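A cell-based infection assay in which seeded cells (1,000 per well) receive test compound after 4 h, are inoculated with HCVcc-Cre at approximately 0.5 moi, and are incubated 44 h before luminescence detection.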
Sm TGR block: inhibitors of Schistosoma mansoni thioredoxin glutathione reductase; Q962Y6; purified TGR, DTNB reduction, TNB absorbance 405 nm; Potency, µM (doses to about 114 µM), inactives show at the highest dose activity change, negative = inhibition, usual class: inhibitors; 360,000 tested, 3% active; also: potency is read from the fitted curve at half-maximal effect; % is scaled to controls: 0 for no effect and ±100 for the full control effect; nearly all actives have a fitted effect of over 60% in size
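Kinetic colorimetric format: TGR-catalysed, NADPH-driven DTNB reduction monitored via TNB absorbance. Enzyme dispensed at 20 nM; compound exposure 15 min at room temperature before reaction start.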
Pf growth 96h: P. falciparum growth inhibition at 96 hour, primary screen for plastid delayed-death inhibitors; 320,000 tested, 6.9% active; AID 504834; P. falciparum luciferase reporter growth, 96 h; Potency, µM (doses to about 28.7 µM), for the others: at the top dose activity change, negative = inhibition, most hits filed as inhibitors; also: potency is read from the fitted curve at half-maximal effect; % is scaled to controls: 0 for no effect and ±100 for the full control effect
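Parasite growth measured via integrated firefly luciferase reporter in P. falciparum. Infected erythrocytes at 2% hematocrit, 0.05% parasitemia final were treated 96 hours at 37 C under 5% CO2, and luminescence was read.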
SARS PLpro yeast-1: SARS-CoV PLP inhibition in yeast; S. cerevisiae expressing SARS-CoV PLpro, growth rescue; Potency, µM (doses to about 32.9 µM), inactives show at the top dose activity, positive = growth rescue, hits mostly activators; 330,000 tested, 0.19% active; calls by dose curve; also: potency is read from the fitted curve at half-maximal effect; 0% is about no effect; nearly all actives have a fitted effect of over 55% in size
Pf growth 48h: P. falciparum growth inhibition at 48 hours (one generation); Potency, µM (highest dose often 28.7 µM), for inactives: at the highest dose activity change, negative = inhibition, hits mostly inhibitors; P. falciparum luciferase growth in erythrocytes, 48 h; 310,000 tested, 5.9% active; also: potency is read from the fitted curve at half-maximal effect; % is scaled to controls: 0 for no effect and ±100 for the full control effect
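Parasite viability was followed by luminescence of a genomically integrated firefly luciferase. Cultures held 0.1% parasitemia at 2% hematocrit (final), incubated under 5% CO2 at 37 C.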
SARS PLpro yeast-2: Inhibits SARS-CoV PLP in yeast, hit validation. AID 652038. shares compounds with SARS PLpro yeast-1. yeast expressing SARS-CoV PLpro, growth phenotype rescue. calls only. 1,000 tested, 19% active; call rule not given here
Active calls of the source: *; i = inactive; ? = inconclusive; · = no result shown; + = active, no number; [ ] = dose if it differs, or a comment. Sampled rows, rich in hits. Any-hit rate of the full collection: about 15%. Unless noted, calls follow the shape of the dose curve; as a rule, active = well fitted curve in the direction sought with a large enough effect; inconclusive = small, poorly fitted or top-dose-only effect, or another doubt; inactive = no such curve, though single readings can be large; an effect the other way counts as inactive or inconclusive.

SMILES	HCMV inh	HCV inh	Sm TGR block	Pf growth 96h	SARS PLpro yeast-1	Pf growth 48h	SARS PLpro yeast-2
Cc1ccc(C(=O)Nc2sc3c(c2C(=O)NCc2ccco2)CCCC3)cc1	12	?	-13%	?	11%	·	·
O=C(COC(=O)c1ccccc1NCCO)NNC(=O)c1cccs1	10	?	1%	37%	?	2%	i
O=C(CCCOC(=O)c1ccc(O)cc1O)c1ccc(Br)cc1	-21	1%	4%	5%	-2%	32%	·
COC(=O)[C@H](CC(C)C)NC(=O)NC1CCCc2ccccc21 (some centres not stated)	52	3%	-2%	?	-6%	-13%	·
CC(C)C(NC(=O)c1ccc(F)cc1)C(=O)NC1(C)CCS(=O)(=O)C1 (configuration not stated)	-13	15%	-6%	-20%	-5%	-7%	·
O=c1cccc2n1CC1CC2CN(Cc2ccc3c(c2)OCO3)C1 (configuration not stated)	28	-6%	-24%	-18%	?	·	?
Cc1cc(C(=O)N/N=C/c2cc(N=Nc3ccccc3)ccc2O)n[nH]1	·	22µM*	-4%	?	7.9µM*	?	i
CCOC(=O)C1(C)CCCN1C(=O)c1ccc(C(F)(F)F)nc1C (configuration not stated)	13	·	·	·	·	·	·
CC(C)CNC(=S)NC(=O)c1ccccc1Cl	-12	16%	-16%	37%	?	31%	i
Cc1ccc(NC(=O)CSc2nnc3[nH]c(=O)cc(-c4ccccc4)n23)cc1Cl	23	·	6%	·	·	·	·
CCCCOC(=O)C[N+](C)(C)CCOC1CC2CCC1(C)C2(C)C (configuration not stated)	?	-9%	-13%	?	·	1.5µM*	i
Cc1ccccc1NC(=O)c1nc(S(C)(=O)=O)ncc1N(Cc1ccco1)Cc1sccc1C	-20	·	-2%	·	·	·	·
COc1ccc(Cl)cc1NC(=O)COC(=O)/C=C/c1c(C)nn(C2CCS(=O)(=O)C2)c1Cl (configuration not stated)	-22	?	-3%	?	?	?	i
O=c1[nH][nH]c(-c2ccccc2)c1-c1ccccc1	-8	-3%	·	·	·	·	·
CC(=O)NCCC(=O)Nc1nc(-c2ccc3ccccc3c2)cs1	70	4%	3%	3%	?	28%	i
CCCCNC(=O)c1nn2c(C(F)(F)F)cc(-c3ccc(OC)cc3)nc2c1Br	-27	?	1%	?	12%	5%	·
N#Cc1nnn(-c2ccc(Cl)cc2)c1N	·	12%	5%	5%	0%	19%	·
Cc1cccc(Oc2ccccc2NS(=O)(=O)c2ccc(CCC(=O)O)cc2)c1	3	8%	-17%	-2%	2.2µM*	-13%	i
Cc1ccc(S(=O)(=O)NC(C(=O)Oc2cc3oc(=O)cc(C)c3cc2Cl)C(C)C)cc1 (configuration not stated)	-18	11%	-13%	-25%	22µM*	-5%	?
CN1C(=O)SC(Nc2ccccc2)C1=O (configuration not stated)	?	0%	0%	?	13µM*	-17%	i
CC(=O)c1cccc(CN2CCC(C(=O)Nc3ccc(Oc4cccnc4)cc3)CC2)c1	?	?	-16%	?	?	?	i
N#CC1=C(N)Oc2c(c(=O)oc3ccccc23)C1c1cccnc1 (configuration not stated)	?	14%	0%	?	?	-50%	i
O=C(NCCc1ccc(Cl)cc1)C1CCC(=O)N1Cc1ccccc1Cl (configuration not stated)	-7	14%	-12%	60%	-2%	2%	·
CCOC(=O)[C@H]1[C@H]2COc3ccc(Br)cc3[C@@H]2N2C(=O)CN(Cc3ccco3)C(=O)[C@@]12C	30	14%	32µM*	?	?	?	i
C1CCC(c2nn3c(-c4n[nH]c5c4CCC5)nnc3s2)CC1	-24	-16%	0%	?	-13%	?	·
SMILES	HCMV inh	HCV inh	Sm TGR block	Pf growth 96h	SARS PLpro yeast-1	Pf growth 48h	SARS PLpro yeast-2
CCC(=O)N(C)CCc1cc2c(c(OC)c1/C=N/NC(=O)c1ccccc1O)OCO2	1	9%	0%	23%	?	27%	+
CCOC(=O)COc1c(Cl)cc(C2NC(=S)NC(c3ccccc3)=C2C(C)=O)cc1OCC (configuration not stated)	-60*	-19%	-4%	?	?	?	i
COC(=O)Cc1c[nH]c2cccc(OCC(O)CN(Cc3ccccc3)C(C)C)c12 (configuration not stated)	-16	?	-13%	?	?	?	i
CCCCCC(=O)NNC(=S)NC(=O)c1cccc([N+](=O)[O-])c1	28	-22%	1.6µM*	?	11µM*	-5%	i
Cc1ccc(C)c(N2CC(=O)N(c3cc(C)ccc3C)CC2=O)c1	40	8%	-5%	·	?	13%	i
CCc1cc(C(=O)N2CCN(c3ncccn3)CC2)sc1C	-31	-1%	3%	-10%	-3%	?	·
C[C@]12CC[C@@H]3c4ccc(O)cc4CC[C@H]3[C@@H]1C[C@@H](O)[C@@H]2O[C@@H]1O[C@H](C(=O)O)[C@@H](O)[C@H](O)[C@H]1O	38	-2%[8.37 µM]	?	2%	?	-11%	i
O=C(CCN1CCOCC1)NC1CCCN(Cc2ccccc2F)C1 (configuration not stated)	?	38%	3%	8%	?	3%	i
O=c1c(N2CCOCC2)nsnc1N1CCOCC1	7	16%	0%	-27%	?	15%	i
O=C(N1CCOCC1)N1c2ccccc2Sc2ccccc21	?	-13%	2%	?	-2%	-7%	·
COc1cccc(Cn2c(SCC(=O)N3CCN(c4ccc(F)cc4)CC3)nc3ccccc32)c1	-15	·	-1%	·	·	·	·
CC(C)[C@@H](C)/C=C/[C@@H](C)[C@H]1CC[C@@H]2[C@]1(C)CCC1[C@]23C=C[C@]2(C[C@@H](O)CC[C@]12C)N(c1cnccn1)O3 (some centres not stated)	-20	·	·	·	·	·	·
Cc1ccc(NC(=O)C2CCN(C(=O)c3ccco3)CC2)cc1C	24	8%	-2%	?	1%	17%	·
O=C(Cn1cnc2c(nnn2Cc2ccccc2F)c1=O)NCC1CCCO1 (configuration not stated)	30	-6%	-1%	8%	?	4%	i
CCOC(=O)N1CCN(C(=O)COC(=O)C2CCN(S(=O)(=O)c3c(Cl)cccc3Cl)CC2)CC1	-24	18%	-2%	-11%	0%	?	·
O=C(Cc1cccc2ccccc12)NCC(=O)N1CCN(CC(=O)Nc2ccc(F)cc2)CC1	45	·	·	·	·	·	·
